Laboratory results reported in the supplement of paper PMC3334620.
Whole data set: some 33,000 sequences, median “E-score (-0.5 to 0.5)” near -0.053, cut for the highest 2% near 0.37. The list comes from a sample in which the highest values are over-represented; it also holds similar and randomly drawn sequences.

The sequences below were run against Hap1 (UniProt P0CE41) (assay: PBM E-score (8-mer binding enrichment) (E-score (-0.5 to 0.5)); higher = stronger / more preferred TF binding). Details: protein concentration: 200 nM; construct: GST-DNA-binding domain.
UniProt P0CE41, sequence (P0CE41 whole entry, the tested form may be a part): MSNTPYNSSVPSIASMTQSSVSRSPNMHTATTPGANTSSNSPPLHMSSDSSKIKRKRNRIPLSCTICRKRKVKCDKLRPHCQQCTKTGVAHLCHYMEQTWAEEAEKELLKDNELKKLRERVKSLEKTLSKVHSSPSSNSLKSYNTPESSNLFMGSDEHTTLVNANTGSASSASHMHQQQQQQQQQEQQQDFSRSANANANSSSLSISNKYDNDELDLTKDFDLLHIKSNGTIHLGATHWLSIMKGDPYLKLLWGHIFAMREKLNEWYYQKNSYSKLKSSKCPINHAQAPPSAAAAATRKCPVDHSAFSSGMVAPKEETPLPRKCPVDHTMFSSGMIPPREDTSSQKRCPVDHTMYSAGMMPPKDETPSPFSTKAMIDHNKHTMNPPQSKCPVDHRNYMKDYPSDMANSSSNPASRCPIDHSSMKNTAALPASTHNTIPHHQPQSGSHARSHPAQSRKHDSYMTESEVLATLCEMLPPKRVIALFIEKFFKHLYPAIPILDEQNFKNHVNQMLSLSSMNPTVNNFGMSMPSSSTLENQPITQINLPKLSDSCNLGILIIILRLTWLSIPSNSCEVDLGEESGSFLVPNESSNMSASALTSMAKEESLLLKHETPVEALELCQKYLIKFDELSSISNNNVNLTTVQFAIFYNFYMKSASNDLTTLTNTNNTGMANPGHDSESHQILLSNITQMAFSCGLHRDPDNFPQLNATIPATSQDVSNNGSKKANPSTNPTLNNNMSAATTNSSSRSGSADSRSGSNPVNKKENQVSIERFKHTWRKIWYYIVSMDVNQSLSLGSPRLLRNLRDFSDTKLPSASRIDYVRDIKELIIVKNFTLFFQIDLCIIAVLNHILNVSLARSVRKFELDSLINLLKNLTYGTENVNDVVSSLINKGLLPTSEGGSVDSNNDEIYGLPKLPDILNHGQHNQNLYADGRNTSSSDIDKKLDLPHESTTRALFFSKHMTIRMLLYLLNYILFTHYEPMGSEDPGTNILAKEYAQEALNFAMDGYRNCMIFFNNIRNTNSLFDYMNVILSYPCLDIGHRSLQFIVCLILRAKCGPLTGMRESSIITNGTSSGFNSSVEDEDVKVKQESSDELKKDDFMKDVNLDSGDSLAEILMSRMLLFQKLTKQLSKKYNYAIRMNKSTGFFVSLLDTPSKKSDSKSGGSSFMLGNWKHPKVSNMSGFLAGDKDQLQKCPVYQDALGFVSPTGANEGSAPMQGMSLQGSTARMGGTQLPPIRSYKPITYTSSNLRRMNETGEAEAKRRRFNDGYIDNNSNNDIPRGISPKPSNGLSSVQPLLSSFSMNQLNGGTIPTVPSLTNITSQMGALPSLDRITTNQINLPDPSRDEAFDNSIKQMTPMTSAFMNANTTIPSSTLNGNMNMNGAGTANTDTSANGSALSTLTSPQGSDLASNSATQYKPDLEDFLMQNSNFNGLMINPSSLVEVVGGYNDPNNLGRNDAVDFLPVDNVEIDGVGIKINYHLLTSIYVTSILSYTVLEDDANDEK
Outline: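 Universal all-10-mer Agilent arrays, fresh or stripped once, were converted to double-stranded form by primer extension. GST-tagged yeast transcription factors from PURExpress in vitro transcription/translation, full-length or DNA-binding domain only, were applied at about 100-200 nM and detected with fluorescent anti-GST. After masliner normalisation, the Universal PBM Analysis Suite scored each ungapped eight-base word together with its reverse complement by E-score.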

Sequence | PBM E-score
CCTCCTCG | -0.147
CGGTAATA | 0.408
ACCGGAAC | 0.403
ATGAGTTA | -0.207
GCCCTTCA | -0.165
GCCACTAC | -0.042
AGAGCGAT | 0.0667
GAGAGAGA | -0.0161
CAGGCTAG | -0.279
CAACTCCA | -0.0501
ACGGTAAG | 0.067
AGGACGAC | -0.143
ATTTCCTG | -0.0599
ATGAAACG | -0.0187
CGGCCGAC | 0.415
ATAGCCTA | -0.189
CCGAGCCG | 0.397
CCGGAAAC | 0.426
CTGCCGGC | 0.322
ATATCGTC | 0.0615
AGCCGGTG | 0.326
CCCGGTAA | 0.387
GGTCCGTA | 0.329
GTGGCCAC | 0.203
AATGATCA | -0.179

Sequence | PBM E-score
CCGGAAGC | 0.336
GGGCACCA | -0.0557
GGTTCGAA | 0.00151
ACTCCCAG | -0.0473
CTTTCCGC | 0.194
GGAATTAA | 0.419
ACCCGGCG | 0.283
AGCGGGCG | 0.222
ACGGCCGA | 0.419
ATTTTCCA | -0.0537
CCGATAGG | 0.438
ATGCCCCG | 0.282
CCGTAGCG | 0.27
GCGATATA | 0.24
CGTTGGTC | -0.0912
CGGATGTC | 0.35
TGGATGAA | -0.183
ATGTCCCG | 0.234
CGCGCTTA | 0.209
GCGGTCGA | 0.163
ATCCGACG | 0.333
CTCGGAAC | 0.31
CGCGGCCG | 0.27
CCCGACAA | 0.311
CTCCGAAG | 0.401

Sequence | PBM E-score
CTTCGGCC | 0.309
AGCGGCAA | 0.0491
TCCGAAGA | 0.419
AACGGAGA | 0.357
GCCAATAA | -0.0084
ATGTCCCC | 0.0493
GGGAGAAA | 0.0441
AGCTTTGG | -0.135
CCCGGAAA | 0.411
ACCTCGCT | 0.0563
ACCGAGCA | 0.359
CAACGGAA | 0.285
CATCGGGA | 0.223
ACCGATTA | 0.335
GCCATACC | 0.0518
ATATCGGC | 0.455
CAAGGGGA | -0.0784
CGGTCGTC | 0.165
AAATCCAG | 0.0422
GACCGGAA | 0.361
TACCCCGA | 0.398
ACGGAGAG | 0.284
CCGGAGGA | 0.432
AGGATATC | 0.155
ACTGGACA | -0.00994

Sequence | PBM E-score
GAACCGGA | 0.382
CCCGGCCC | 0.341
ACACTCAG | -0.208
CGGGATTC | 0.292
GCCGACCC | 0.139
CGTCCGGC | 0.41
CGTTTACA | -0.145
AGACCGAG | 0.373
ATTCCGGC | 0.37
ACTTCGGC | 0.377
GTCGGGGA | 0.301
GTACCGAA | 0.0413
ATTCCCGC | 0.318
ACCGGCCT | 0.181
AACACCGT | 0.245
GTGCTGCA | 0.0816
CTGGCGGA | -0.0445
CTCGGATA | 0.371
ATACCCTA | -0.203
ACCCGGCC | 0.305
CACGGACG | 0.331
CTCACCTA | -0.159
CAATCCCG | 0.272
CCGGAAAA | 0.432
AATCATTC | -0.0493

Sequence | PBM E-score
ACATGGAC | -0.143
CGGTGAGC | 0.0638
CTCCTATA | -0.327
GGCAAGCC | -0.0221
ATATCGCG | 0.314
CACCGGAA | 0.398
GAGGCACA | -0.112
TACGGTGA | 0.0448
CACGTCGG | 0.28
TATCCGCA | 0.253
ATGCCTAA | -0.21
CGGCTTTC | 0.259
GAGTCCGC | 0.249
ACCACAGC | -0.127
GCACTGGA | -0.275
CGAGGCCA | 0.022
ATCCCCGC | 0.371
ACATCGGA | 0.265
GGGCGGAA | 0.267
CGGACATA | 0.489
AAGTGTGC | -0.132
GTCGCGAC | 0.244
CGGTCAAA | 0.269
AACACCAA | -0.314
CCGGAGTC | 0.356

Sequence | PBM E-score
CGGTCCGA | 0.435
TCGGCCCA | 0.304
GGGAATAC | 0.181
CCGTTATA | 0.311
CCGGTGTC | 0.301
CACTCGGG | 0.159
CGGGTTTA | 0.474
CCCGGAGC | 0.354
ACACCGGC | 0.341
ACCGACAG | 0.289
GCGTCGGA | 0.375
ATCAGTGC | -0.212
CGATCGGC | 0.312
ATCCCCTG | -0.324
ACTCGGCC | 0.361
CCCCGCAA | 0.258
CCCAGCCC | -0.174
ACGCCCCG | 0.193
ATCCGGGA | 0.239
CTCCAATC | -0.121
ACCGGAGG | 0.399
AACTTTCA | -0.106
GCGGGCCC | 0.216
CGGAAGTC | 0.305
GCCCGGTA | 0.38

Sequence | PBM E-score
CCCGGACC | 0.361
CCGCCCCG | 0.347
ATCGGCCC | 0.379
ACATCTCC | 0.283
TTACCAAA | -0.0884
TTACCGAA | 0.233
AAACCCCC | 0.0478
ACTCCCGG | 0.378
CCGAGAAA | 0.4
ACTCCGCT | 0.21
GTCATGAC | -0.111
CTACCGGA | 0.412
CGGACGAG | 0.387
ACAGTGCT | -0.138
ACCCTCAG | -0.197
ATTTTCGG | 0.396
TAGCACTA | -0.326
ACCGCACG | -0.0174
GCCGATCA | 0.263
GCTTAACC | -0.0526
CTATCGGA | 0.452
AAAGGCGC | -0.0167
AAATTCTA | -0.166
CCGAATAC | 0.365
GCTGATTA | -0.00254
